Laboratory results: PubChem BioAssay (NCI)
Compounds without any hit were thinned out: in the full panel of roughly 83,000, 20% have a hit.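 48-hour exposure, single concentration, 96-well plates; percent growth endpoint where 0 means no net growth. Active: below 10.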 Calls of active or inactive are those of the source.

Tests used:
Assay in all cases: NCI-60 one-dose screen, 48 h (100 = growth as untreated, 0 = no growth, -100 = all killed)
Details in all cases: 10 µM unless noted
NCI-H23 lung = system: NCI-H23 lung
NCI-H226 lung = system: NCI-H226 lung
NCI-H322M lung = system: NCI-H322M lung
HOP-62 NSCLC = system: HOP-62 NSCLC
NCI-H460 lung = system: NCI-H460 lung
HOP-92 NSCLC = system: HOP-92 NSCLC
A549/ATCC NSCLC = system: A549/ATCC NSCLC
786-0 renal = system: 786-0 renal
COLO 205 colon = system: COLO 205 colon
DU-145 prostate = system: DU-145 prostate
K-562 leukemia = system: K-562 leukemia
MALME-3M melanoma = system: MALME-3M melanoma
MDA-MB-231 breast = system: MDA-MB-231 breast
RXF 393 renal = system: RXF 393 renal
SF-268 CNS = system: SF-268 CNS
SF-295 CNS = system: SF-295 CNS
SF-539 CNS = system: SF-539 CNS
UACC-257 melanoma = system: UACC-257 melanoma
M14 melanoma = system: M14 melanoma
NCI-H522 lung = system: NCI-H522 lung

Measured: growth

[N-]=[N+]=CC(=O)CCC(=O)C=[N+]=[N-]
inactive: NCI-H23 lung 105% | NCI-H226 lung 100% | NCI-H322M lung 95.8% | HOP-62 NSCLC 92.6% | NCI-H460 lung 112% | HOP-92 NSCLC 90.6% | A549/ATCC NSCLC 113% | 786-0 renal 99.3% | COLO 205 colon 117% | DU-145 prostate 127% | K-562 leukemia 83.9% | MALME-3M melanoma 96.3% | MDA-MB-231 breast 103% | RXF 393 renal 124% | SF-268 CNS 121% | SF-295 CNS 106% | SF-539 CNS 88.3% | UACC-257 melanoma 137%

CNC(=O)O/N=C(\SC)C(=O)N(C)C
inactive: NCI-H23 lung 93.4% | NCI-H226 lung 110% | NCI-H322M lung 111% | HOP-62 NSCLC 105% | NCI-H460 lung 107% | HOP-92 NSCLC 76.8% | A549/ATCC NSCLC 109% | 786-0 renal 105% | COLO 205 colon 105% | DU-145 prostate 117% | K-562 leukemia 89.2% | MALME-3M melanoma 117% | MDA-MB-231 breast 110% | RXF 393 renal 105% | SF-268 CNS 105% | SF-295 CNS 113% | SF-539 CNS 103% | UACC-257 melanoma 103% | M14 melanoma 102%

C/C(=C\c1ccn(-c2ccc(N)c(C(F)(F)F)c2)n1)[C@@H]1C[C@@H]2O[C@]2(C)CCC[C@H](C)[C@H](O)[C@@H](C)C(=O)C(C)(C)[C@@H](O)CC(=O)O1
inactive: NCI-H23 lung 32.9% | NCI-H226 lung 52% | NCI-H322M lung 23.2% | HOP-62 NSCLC 41% | NCI-H460 lung 12.7% | HOP-92 NSCLC 52.4% | A549/ATCC NSCLC 31.1% | 786-0 renal 27.4% | K-562 leukemia 11.9% | MALME-3M melanoma 51.7% | MDA-MB-231 breast 22.8% | SF-268 CNS 36% | SF-295 CNS 15.1% | UACC-257 melanoma 64.3%
active: COLO 205 colon -16.5% | DU-145 prostate -12.7% | RXF 393 renal 8.01% | SF-539 CNS -8.5%

Cc1cc(NC(=O)NCCCOc2ccc(N3C(N)=NC(N)=NC3(C)C)cc2Cl)ccc1S(=O)(=O)F
inactive: NCI-H23 lung 24.1% | NCI-H226 lung 55.7% | NCI-H322M lung 54.2% | HOP-62 NSCLC 51.9% | NCI-H460 lung 13.6% | HOP-92 NSCLC 74.6% | A549/ATCC NSCLC 14.7% | 786-0 renal 40.1% | COLO 205 colon 27.9% | DU-145 prostate 33.6% | K-562 leukemia 25.1% | MALME-3M melanoma 55.6% | MDA-MB-231 breast 71.7% | RXF 393 renal 48.6% | SF-268 CNS 32.7% | SF-295 CNS 30.4% | SF-539 CNS 17.5% | UACC-257 melanoma 25.9% | M14 melanoma 41%

C[C@]12CCc3sc(Nc4ccc(O)cc4)nc3C1=CC[C@@H]1[C@@H]2CC[C@]2(C)C(=O)CC[C@@H]12
active: 786-0 renal -3.03% | RXF 393 renal -16.2% | SF-539 CNS -3.84%
inactive: NCI-H23 lung 70.2% | NCI-H226 lung 103% | NCI-H322M lung 93.4% | HOP-62 NSCLC 92.7% | NCI-H460 lung 65.6% | HOP-92 NSCLC 126% | A549/ATCC NSCLC 79.3% | COLO 205 colon 38.5% | DU-145 prostate 10.4% | K-562 leukemia 10.8% | MALME-3M melanoma 29.7% | MDA-MB-231 breast 35.3% | SF-268 CNS 58.3% | SF-295 CNS 52.5% | UACC-257 melanoma 73.4% | M14 melanoma 58.1%

CCCCS(=O)(=O)Cl
inactive: NCI-H23 lung 108% | NCI-H226 lung 100% | NCI-H322M lung 111% | HOP-62 NSCLC 122% | NCI-H460 lung 106% | HOP-92 NSCLC 97.4% | A549/ATCC NSCLC 109% | 786-0 renal 103% | COLO 205 colon 109% | DU-145 prostate 113% | K-562 leukemia 107% | MALME-3M melanoma 108% | MDA-MB-231 breast 111% | RXF 393 renal 112% | SF-268 CNS 108% | SF-295 CNS 102% | SF-539 CNS 99% | UACC-257 melanoma 110% | M14 melanoma 99.1%

O=C(O)C(F)F
inactive: NCI-H23 lung 107% | NCI-H226 lung 89.9% | NCI-H322M lung 114% | HOP-62 NSCLC 86.9% | NCI-H460 lung 89.2% | HOP-92 NSCLC 107% | NCI-H522 lung 101% | 786-0 renal 106% | COLO 205 colon 105% | DU-145 prostate 107% | K-562 leukemia 92.4% | MALME-3M melanoma 102% | MDA-MB-231 breast 98.9% | RXF 393 renal 97.1% | SF-268 CNS 98.9% | SF-295 CNS 101% | SF-539 CNS 97.1% | M14 melanoma 107%

COc1ccc(N)cc1N
inactive: NCI-H23 lung 96.8% | NCI-H226 lung 103% | NCI-H322M lung 96.1% | HOP-62 NSCLC 95.5% | NCI-H460 lung 107% | HOP-92 NSCLC 85.7% | A549/ATCC NSCLC 118% | 786-0 renal 102% | COLO 205 colon 121% | DU-145 prostate 120% | K-562 leukemia 115% | MALME-3M melanoma 117% | MDA-MB-231 breast 99% | SF-268 CNS 128% | SF-295 CNS 105% | SF-539 CNS 92.8% | M14 melanoma 111%
